Measured values: PubChem BioAssay (NCI)
The panel holds about 79,000 compounds, 15% with a hit somewhere; the sample as a whole holds those more often. The source made the active and inactive calls. Rule as the data show it: active = growth inhibition above about 70%; inactive = the rest.

Tests used:
[1] = NCI Yeast Anticancer Drug Screen. Data for the rad50 strain (AID 155);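 also: 0% = growth of vehicle-only cultures of the same strain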; conditions: S. cerevisiae rad50 strain growth inhibition, stronger effect = higher value
Method in brief: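 Vehicle-treated cultures provide the reference for the growth inhibition reported for compound-exposed, repair-deficient yeast.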

[2] = NCI Yeast Anticancer Drug Screen. Data for the mec2-1 strain (AID 157); conditions: S. cerevisiae mec2-1 strain, stronger effect = higher value
Method in brief: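 Compounds were applied to mec2-1 yeast cells. Their growth was then compared with that of vehicle-treated cultures to give growth inhibition.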

[3] = NCI Yeast Anticancer Drug Screen. Data for the sgs1 mgt1 strain (AID 161);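 also: 0% = growth of cultures given vehicle only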; conditions: S. cerevisiae sgs1 mgt1 strain, stronger effect = higher value
Method in brief: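 Compounds are added to genetically altered yeast, and growth is compared with cultures given vehicle alone to give percent inhibition.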

[4] = NCI Yeast Anticancer Drug Screen. Data for the cln2 rad14 strain (AID 165);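 also: 0% = growth equal to vehicle treated cultures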; conditions: S. cerevisiae cln2 rad14 strain, stronger effect = higher value
Method in brief: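 Strain: cln2 rad14 yeast, altered in cell cycle control and DNA damage repair. Read-out: growth inhibition vs vehicle.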

[5] = NCI Yeast Anticancer Drug Screen. Data for the bub3 strain (AID 167); conditions: S. cerevisiae bub3 mutant strain, stronger effect = higher value
Method in brief: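 Mutant yeast screening strain plus compound; vehicle-treated cultures serve as the 0% inhibition reference.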

[6] = NCI Yeast Anticancer Drug Screen. Data for the mlh1 rad18 strain (AID 175); conditions: S. cerevisiae mlh1 rad18 strain growth inhibition, stronger effect = higher value
Method in brief: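 A repair-deficient yeast strain is exposed to test compound, and growth is scored relative to vehicle-treated controls.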

[7] = at 5.0 µM (retest, dose inferred, filed as 0.5)
[8] = at 50.0 µM (retest, dose inferred, filed as 5.0)

Measured: growth inhibition

O=c1nc2n(CCN(CCCl)CCCl)c3cc(Cl)c(Cl)cc3nc-2c(=O)[nH]1
inactive: [1]; at 50.0 µM 38% | [2]; at 50.0 µM -1.65% | [3]; at 50.0 µM 45% | [4]; at 50.0 µM 34.6% | [5]; at 50.0 µM 3.65%

CC1=C[C@H]2O[C@@H]3[C@H](O)[C@@H](O)[C@](C)(C2(COC(=O)CCl)CC1)[C@@]31CO1 (stereo partly specified)
active: [1]; at 50.0 µM 87% | [2]; at 50.0 µM 89.7% | [3]; at 50.0 µM 87.7% | [4]; at 50.0 µM 90.2% | [5]; at 50.0 µM 88.5%

COc1ccc2nc3cc(Cl)ccc3c(NCCCN(CCCl)CCCl)c2c1
inactive: [1]; at 50.0 µM 51% | [2]; at 50.0 µM 19.2% | [3]; at 50.0 µM 37.2% | [4]; at 50.0 µM 34.2% | [5]; at 50.0 µM 7.6%

O=C(CF)CCl
inactive: [2]; [7] 25% | [3]; [8] 65% | [5]; [7] 32% | [6]; [7] 69%
active: [1]; [7] 89% | [1]; [8] 98% | [2]; [8] 99% | [3]; [7] 88% | [4]; [7] 79% | [4]; [8] 99% | [5]; [8] 99% | [6]; [8] 98%

O=C([O-])CC(=O)[O-].[NH-][C@@H]1CCCC[C@H]1[NH-].[Pt+4]
inactive: [1]; at 50.0 µM -14.2% | [2]; at 50.0 µM -15.5% | [3]; at 50.0 µM -24.5% | [4]; at 50.0 µM -25.1% | [5]; at 50.0 µM -24.5%

NCCC1CCc2[nH]c3ccccc3c2C1 (stereo unspecified)
inactive: [1]; at 50.0 µM -7.3% | [2]; at 50.0 µM -6.1% | [3]; at 50.0 µM -0.5% | [4]; at 50.0 µM -52.4% | [5]; at 50.0 µM -15.3% | [6]; at 50.0 µM -8.15%

O=[n+]1c2ccccc2n([O-])c2ccccc21
active: [1]; [7] 93% | [1]; [8] 98% | [3]; [8] 99% | [4]; [8] 98% | [5]; [8] 99% | [6]; [7] 79% | [6]; [8] 98%
inactive: [3]; [7] 61% | [4]; [7] 18% | [5]; [7] 0%

Cc1nnc2cc3ccccc3cn12
inactive: [1]; at 50.0 µM 21% | [2]; at 50.0 µM 9.45% | [3]; at 50.0 µM 26.4% | [4]; at 50.0 µM 9.45% | [5]; at 50.0 µM 21.9%

[Cl][Sn]([c]1ccccc1)([c]1ccccc1)[c]1ccccc1
active: [1]; [7] 99% | [1]; [8] 98% | [2]; [7] 99% | [2]; [8] 99% | [3]; [7] 100% | [3]; [8] 99% | [4]; [7] 99% | [4]; [8] 99% | [5]; [7] 100% | [5]; [8] 99% | [6]; [7] 99% | [6]; [8] 98%

O=[N+]([O-])c1cc(Cl)c(Cl)cc1[N+](=O)[O-]
active: [1]; [7] 83% | [1]; [8] 99% | [2]; [8] 99% | [3]; [8] 100% | [4]; [8] 99% | [5]; [8] 99% | [6]; [8] 98%
inactive: [2]; [7] 16% | [3]; [7] 41% | [4]; [7] -2% | [5]; [7] 14% | [6]; [7] -11%

CC(C(O)c1cccnc1)[N+](=O)[O-] (stereo unspecified)
inactive: [1]; at 50.0 µM -21.8% | [2]; at 50.0 µM -4.35% | [3]; at 50.0 µM -23.6% | [4]; at 50.0 µM -10.1% | [5]; at 50.0 µM 3.95% | [6]; at 50.0 µM -17.4%

C1CC2CCC(N3CCCC3)C(C1)C21OCCO1 (stereo unspecified)
inactive: [1]; at 50.0 µM 11.3% | [2]; at 50.0 µM 9.75% | [3]; at 50.0 µM 5.05% | [4]; at 50.0 µM -3.2% | [5]; at 50.0 µM 6.45% | [6]; at 50.0 µM -8.9%

FC(F)(F)C1(F)N(Cc2ccccc2)C1(F)C(F)(F)F (stereo unspecified)
inactive: [1]; at 50.0 µM 9.1% | [2]; at 50.0 µM -7.5% | [3]; at 50.0 µM -10.3% | [4]; at 50.0 µM -6.65% | [5]; at 50.0 µM 7%

c1ccc2c(c1)cc1ccc3cccc4ccc2c1c34
inactive: [1]; at 50.0 µM -6.9% | [2]; at 50.0 µM -14.9% | [3]; at 50.0 µM 7.15% | [4]; at 50.0 µM 15.5% | [5]; at 50.0 µM 14.4%

COc1cc2ccnc(C3(OC(=O)c4ccccc4)CCN(CCc4ccccc4)CC3)c2cc1OC
inactive: [1]; at 50.0 µM -1.3% | [2]; at 50.0 µM -7.15% | [3]; at 50.0 µM -21.9% | [4]; at 50.0 µM -17.1% | [5]; at 50.0 µM 2.95% | [6]; at 50.0 µM -0.95%

CCOC(=O)C(CC(C)C)NC(=O)C(N)Cc1ccc(N(CCCl)CCCl)cc1 (stereo unspecified)
inactive: [1]; at 50.0 µM -2.4% | [2]; at 50.0 µM -8.9% | [3]; at 50.0 µM -27.1% | [4]; at 50.0 µM -17.6% | [5]; at 50.0 µM -30.1%

CC(=O)O.CC(=O)O.CC(=O)O.CC(=O)O.[Cu].[Cu]
inactive: [1]; at 50.0 µM 36.9% | [2]; at 50.0 µM 20.2% | [3]; at 50.0 µM 56.5% | [4]; at 50.0 µM -53.6% | [5]; at 50.0 µM 26.9% | [6]; at 50.0 µM 40.8%

CCC1(O)C(=O)OCc2c1cc1n(c2=O)Cc2cc3ccc(C=O)cc3nc2-1 (stereo unspecified)
inactive: [1]; at 50.0 µM 39.5% | [2]; at 50.0 µM 19% | [3]; at 50.0 µM -17.5% | [4]; at 50.0 µM 2.3% | [5]; at 50.0 µM -24.7%

CCC1(OC(=O)CNC)C(=O)OCc2c1cc1n(c2=O)Cc2cc3ccccc3nc2-1 (stereo unspecified)
inactive: [4]; at 50.0 µM 60.2%
active: [1]; at 50.0 µM 78.7% | [2]; at 50.0 µM 83.7% | [3]; at 50.0 µM 76.3% | [5]; at 50.0 µM 72%
